# Laboratory results from the supplement of paper PMC11624193, “Coupling cellular drug-target engagement to downstream pharmacology with CeTEAM” (Nature Communications, 2024).
# Structures can show the parent of a compound that is named as a salt. Values without a mark were called inactive.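 The calls were made as follows: active = log2 fold change beyond 2 SD from the library mean after excluding viability outliers; inactive = within 2 SD.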
# Biological target: PARP1 L713F-nLuc biosensor (HCT116) (UniProt P09874)
# Experiment: PARP1 L713F-nLuc/akaLuc ratio relative to DMSO control (biosensor stabilization) (fold change); higher = more PARP1 biosensor stabilization (target engagement / stabilizer), active = hit call of the paper
# Details: stock concentration (mM; final µM = stock mM x 1): 10; 24 h
# Chain of PARP1 L713F-nLuc biosensor (HCT116) (P09874 whole entry L713F, looked up): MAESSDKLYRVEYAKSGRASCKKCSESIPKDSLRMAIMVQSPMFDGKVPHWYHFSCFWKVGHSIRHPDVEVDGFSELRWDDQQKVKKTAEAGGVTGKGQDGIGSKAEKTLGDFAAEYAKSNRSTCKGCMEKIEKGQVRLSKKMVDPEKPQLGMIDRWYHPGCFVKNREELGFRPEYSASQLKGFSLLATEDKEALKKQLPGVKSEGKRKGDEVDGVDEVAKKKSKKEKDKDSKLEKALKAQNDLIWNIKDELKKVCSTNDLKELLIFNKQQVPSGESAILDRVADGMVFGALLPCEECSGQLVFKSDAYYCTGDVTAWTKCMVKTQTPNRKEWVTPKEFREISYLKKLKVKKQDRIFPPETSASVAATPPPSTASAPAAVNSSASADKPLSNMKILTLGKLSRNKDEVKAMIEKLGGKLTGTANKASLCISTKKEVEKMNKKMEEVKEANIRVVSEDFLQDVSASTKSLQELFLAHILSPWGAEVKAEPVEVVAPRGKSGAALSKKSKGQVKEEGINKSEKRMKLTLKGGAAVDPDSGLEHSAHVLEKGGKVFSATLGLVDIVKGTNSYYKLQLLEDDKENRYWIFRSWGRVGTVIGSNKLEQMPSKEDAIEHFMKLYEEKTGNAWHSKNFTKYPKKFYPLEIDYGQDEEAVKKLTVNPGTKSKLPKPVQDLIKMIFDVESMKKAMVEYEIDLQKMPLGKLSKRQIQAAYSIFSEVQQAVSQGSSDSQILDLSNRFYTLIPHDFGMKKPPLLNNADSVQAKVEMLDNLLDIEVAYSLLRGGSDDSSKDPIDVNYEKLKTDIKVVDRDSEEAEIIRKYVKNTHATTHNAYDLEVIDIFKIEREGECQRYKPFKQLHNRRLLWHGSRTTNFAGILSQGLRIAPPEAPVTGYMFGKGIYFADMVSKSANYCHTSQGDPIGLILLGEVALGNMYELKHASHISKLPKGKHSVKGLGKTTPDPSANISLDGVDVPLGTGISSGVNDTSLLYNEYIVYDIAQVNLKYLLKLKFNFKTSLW
row,Compound,PARP1 L713F-nLuc/akaLuc ratio
1,C[C@H](Nc1ncnc2[nH]cnc12)c1cc2ccc(F)cc2nc1-c1ccccn1,0.767
2,O=C(c1ccc(Cl)cc1Cl)n1nnc2ccccc21,0.91
3,CN(C)C[C@@H]1CCn2cc(c3ccccc32)C2=C(C(=O)NC2=O)c2cn(c3ccccc23)CCO1,0.636
4,O=C1C(Cl)=C(NCCN2CCOCC2)C(=O)c2ncccc21,0.636
5,O=C(c1ccc(C(=O)N2CCC(N3CCCC3)CC2)c(Nc2ccccc2)c1)N1CCC(N2CCCC2)CC1,0.936
6,C[C@H]1CNCCCN1S(=O)(=O)c1cccc2cncc(F)c12 [Ripasudil (K-115) hydrochloride dihydrate],1.12
7,O=C(O)c1cnn(-c2nc3cc(OC(F)(F)F)c(Cl)cc3[nH]2)c1,0.757
8,CC1Oc2cc(cnc2N)-c2c(nn(C)c2C#N)CN(C)C(=O)c2ccc(F)cc21 (centres undefined),1.13
9,CC(C)c1cccc(=O)c(O)c1 [Hinokitiol],0.993
10,NC(=O)c1ccc(I)c([N+](=O)[O-])c1 [Iniparib],1.12
11,Nc1[nH]c(=O)nc2c1ncn2[C@@H]1O[C@H](CO)[C@@H](O)[C@H]1O [Crotonoside],0.835
12,Nc1ncc(-c2cccc(N3CCNCC3)c2)cc1C(=O)Nc1ccncc1 [PKC-iota inhibitor 1],1.02
13,O=C(O)c1c[nH]c2cc(Cl)c(-c3ccc(C4(O)CCC4)cc3)cc12,0.446
14,CC(C)(O)CC(=O)NCCn1ccc2ncnc(Nc3ccc(Oc4cccc(C(F)(F)F)c4)c(Cl)c3)c21,0.662
